Data taken from PubChem BioAssay (NCATS).
Several values for one entry are separate records, joined by “and”; a condition that tells them apart may be missing. Equal values may be shown once. Inconclusive results are not listed. Unmarked numbers belong to inactive results. Activity calls are given as the source filed them. The call rests on the fitted dose curve; in most records, active means well fitted inhibition curve with a large enough effect; inconclusive means small, poorly fitted or top-dose-only effect; inactive means flat fitted curve, though single readings scatter. *1 amine or outer side, *2 acyl side, *3 side chain or, on linkers, in order; H or OH if unused. Where a SMILES comes first, the peptide text is derived from it. Bridges are numbered along the chain shown (N, C = ends). [ ]: non-standard residue; d: D form. The star is where a group is joined. pTerphenylCO(4''-OnC5H11) = CCCCCOc1ccc(-c2ccc(-c3ccc(C(=O)*)cc3)cc2)cc1; Orn(4R-OH,5R-OH) = O=C([C@H](C[C@@H](O)[C@@H](O)N[*:3])N[*:1])[*:2]; hTyr(3S-OH,4S-OH) = N[C@H](C(=O)O)[C@H](O)[C@@H](O)c1ccc(O)cc1; Pro(3S-OH,4S-Me) = C[C@H]1CN[C@H](C(=O)O)[C@H]1O; Hyp = O=C(O)[C@@H]1C[C@@H](O)CN1

Test system: KB-3-1
Test: Cytotoxic Profiling of Annotated Libraries Using Quantitative High-Throughput Screening (AID 1296008); further: nearly all actives have a fitted effect of over 60% in size
Settings: Five cell lines viability, CellTiter-Glo ATP luminescence, 48-72 h; max response: hits give low values
Method in brief: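 Cells exposed to compounds for 48 or 72 hr at 37 degrees Celsius. Viability read as ATP-coupled luminescence with CellTiter-Glo after 10 min at room temperature.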
On the % scale 0 is the no-effect control and ±100 the full control effect; potency means the concentration at half of the fitted maximal effect.

SMILES	max response	Potency	outcome
Cc1ccc(C)c(NC(=O)[C@@H]2CCCN2S(=O)(=O)c2cccc3cccnc23)c1	9.71%	–	–
C[C@@H]1CC[C@@]23CC[C@]4(C)[C@@](C=CC5[C@@]6(C)CC[C@H](O)C(C)(C)C6CC[C@]54C)(OC2=O)C3[C@H]1C (stereo not given in full)	7.23%	–	–
O=C(NCC(=O)N1CCCC1)Nc1ccc2cnccc2c1	-4.72%	–	–
NS(=O)(=O)c1ccc(N2N=C(c3ccccc3)CC2c2ccccc2)cc1 (stereo not given)	-12.2%	–	–
COCCNCc1ccc(-c2cc3nccc(Oc4ccc(NC(=O)C5(C(=O)Nc6ccc(F)cc6)CC5)cc4F)c3s2)nc1	–	6.51 µM (active)	–
CC1(C)CCC2(C(=O)OC3OC(COC4OC(CO)C(O)C(O)C4O)C(O)C(O)C3O)CCC3(C)C(=CCC4C5(C)CCC(OC6OCC(O)C(O)C6O)C(C)(C)C5CCC43C)C2C1O (stereo not given)	–	–	inactive
CC1=C(C(=O)OC2CCCCC2)C(c2ccc([N+](=O)[O-])cc2)C2=C(CC(C)(C)CC2=O)N1 (stereo not given)	-12%	–	–
O=C(NCCO)c1cccc(-c2cc(Nc3ccc(OC(F)(F)F)cc3)ncn2)c1	-22.2%	–	–
CCC(C)C(=O)OC12C(OC(C)=O)C(C)C3(O)C(C=C(CO)CC4(O)C(=O)C(C)=CC43)C1C2(C)C (stereo not given)	–	–	inactive
C=C1CCN([C@H](C)[C@](O)(Cn2cncn2)c2ccc(F)cc2F)CC1	-0.073%	–	–
O=C(NCc1ccccc1-c1ccccc1C(=O)NCCc1ccccn1)OCc1ccccc1	8.57%	–	–
CC(=O)O[C@@H]1[C@@H](O)[C@H](O[C@@H]2[C@@H](O)[C@@H](O)[C@H](O[C@H]3[C@H](O[C@H]4[C@H](O[C@H]5CC[C@@]6(C)C(CC[C@]7(C)C6CC=C6[C@@H]8CC(C)(C)CC[C@]8(C(=O)O)CC[C@]67C)[C@]5(C)CO)O[C@H](CO)[C@@H](O)[C@@H]4O)OC[C@@H](O)[C@@H]3O)O[C@H]2C)OC[C@H]1O (stereo not given in full)	9.51%	–	–
C/C(=C\CO[C@@H]1O[C@H](CO[C@H]2OC[C@](O)(CO)[C@H]2O)[C@@H](O)[C@H](O)[C@H]1O)C(C)(C)O	2.14%	–	–
CC1(C)CC[C@]23CO[C@@]4(CCC5[C@@]6(C)CC[C@H](O[C@@H]7OC[C@H](O[C@@H]8O[C@H](CO)[C@@H](O)[C@H](O)[C@H]8O[C@@H]8OC[C@@H](O)[C@H](O)[C@H]8O)[C@H](O)[C@H]7O)[C@@](C)(CO)C6CC[C@@]5(C)[C@]4(C)CC2=O)[C@@H]3C1 (stereo not given in full)	–	–	inactive
C[C@@]12C(=O)N(c3ccc(C(=O)Nc4cccc5cccnc45)cc3)C(=O)[C@@H]1[C@@H]1C=C[C@H]2C1	-11.1%	–	–
COc1ccc(Sc2ccc(NC(=O)c3ccccc3Cl)cc2C#N)cc1	-1.86%	–	–
CCn1nc(C2CCN(C(=O)CCO)CC2)nc1-c1cnc(N)c(-c2nnc(C(C)(C)C)o2)n1	9.1%	–	–
O=C(/C=C/c1ccccc1O)O[C@@H]1O[C@H](CO)[C@@H](O)[C@H](O)[C@H]1O	–	–	inactive
Cn1ncnc1[C@@H]1c2n[nH]c(=O)c3cc(F)cc(c23)N[C@H]1c1ccc(F)cc1	–	–	inactive
C[C@@H]1CC[C@]2(C(=O)O)CC[C@]3(C)C(=CCC4[C@@]5(C)CC[C@H](O)[C@](C)(C(=O)O)C5CC[C@]43C)C2[C@]1(C)O (stereo not given in full)	0.684%	–	–

SMILES	max response	Potency	outcome
Nc1nc2c(nc(Br)n2[C@@H]2O[C@@H]3COP(=O)(O)O[C@H]3[C@H]2O)c(=O)[nH]1	–	–	inactive
CC(C)c1ccc(NC(=O)Cn2cnc3c2c(=O)n(C)c(=O)n3C)cc1	2.05%	–	–
CC/C(C)=C/C(=O)OC1C(OC2(C)CCC3C(C4C(C)CCC42)C3(C)C)OC(C)C(O)C1O (stereo not given)	–	–	inactive
Cc1ccc(CNc2ncnc3ccc(-c4ccc(CO)o4)cc23)o1	8.1%	–	–
CC(=O)O[C@@H]1CC2C(/C=C(\C)C(=O)[C@@]3(O)C[C@@H](C)[C@H](OC(=O)c4ccccc4)C3/C=C/1C)C2(C)C (stereo not given in full)	–	–	inactive
C=CC(C)(O)CC[C@@H]1[C@@]2(C)CCCC(C)(C)C2CC[C@@]1(C)O (stereo not given in full)	-9.76%	–	–
COc1c2c(c(C)c3c1C(=O)OC3)O[C@@]1(C)C[C@@H](OC(C)=O)[C@]34O[C@](OC)(CC[C@]3(C)[C@H]1C2)OC4(C)C	1.98%	–	–
Cc1cccc(-c2[nH]ncc2-c2ccc(F)c(-c3cnn(CCO)c3)c2)n1	-8.92%	–	–
CC1OC(OC2C(O)COC(O[C@@H]3[C@@H](O)[C@@H](O)[C@H](OC4C(OC(=O)[C@]56CCC(C)(C)CC5C5=CCC7[C@@]8(C)C[C@H](O)[C@H](OC9OC(CO)C(O)C(O)C9O)[C@@](C)(CO)C8[C@H](O)C[C@@]7(C)[C@]5(C)CC6)OCC(O)C4O)O[C@H]3C)C2O)C(O)C(O)C1O (stereo not given in full)	8.32%	–	–
Cc1cc(F)ccc1-c1nc(NCCN=C(N)NC#N)nc2c1ccc(=O)n2-c1c(F)cccc1F	0.209%	–	–
CCOc1ccc(-n2c([C@@H](C)N(Cc3cccnc3)C(=O)Cc3ccc(OC(F)(F)F)cc3)nc3ncccc3c2=O)cc1	4.98%	–	–
O=C(C(Cc1cccc(C(F)(F)F)c1)NS(=O)(=O)c1cc(F)c2c(c1)CCNC2)N1CCCC1 (stereo not given)	-6.26%	–	–
COc1ccc(N2CCN(C(=O)c3cc4c(s3)-c3ccccc3S(=O)(=O)C4)CC2)cc1	-19.5%	–	–
CC(=O)O[C@H]1C[C@@](O)(C(C)C)[C@@H]2[C@@H](OC(=O)c3ccc(O)cc3)CC(C)=CC[C@@]12C	6.43%	–	–
CC(C)C[C@H](CO)Nc1nc(S[C@@H](C)c2ccccc2)nc2nc(N)sc12	–	–	inactive
CCCCCOc1ccc(-c2ccc(-c3ccc(C(=O)N[C@H]4C[C@@H](O)[C@@H](O)NC(=O)[C@@H]5[C@@H](O)[C@@H](C)CN5C(=O)[C@H]([C@@H](C)O)NC(=O)[C@H]([C@H](O)[C@@H](O)c5ccc(O)cc5)NC(=O)[C@@H]5C[C@@H](O)CN5C(=O)[C@H]([C@@H](C)O)NC4=O)cc3)cc2)cc1 ({pTerphenylCO(4''-OnC5H11)}-[Orn(4R-OH,5R-OH)]T[Hyp][hTyr(3S-OH,4S-OH)]T[Pro(3S-OH,4S-Me)]; lactam 1-C)	–	–	inactive
COc1cc(C(C)=O)c(OC)c2c1OC(C)(C)C=C2	–	–	inactive
O=C(Nc1ccccc1C(=O)NC1CCCCNC1=O)c1cc2ccccc2s1 (stereo not given)	-2.87%	–	–
CCC[C@@]1(CCc2ccccc2)CC(O)=C([C@H](CC)c2cccc(NS(=O)(=O)c3ccc(C(F)(F)F)cn3)c2)C(=O)O1	-13.2% and -6.18%	–	–
CC(C)(Cc1ccccc1)NCC(O)c1ccc(O)c(NS(C)(=O)=O)c1 (stereo not given)	-4.4%	–	–
